Bioassay records from PubChem BioAssay.
TDP1 inh = qHTS Assay for Inhibitors of Tyrosyl-DNA Phosphodiesterase (TDP1) | Tyrosyl-DNA phosphodiesterase 1 (Homo sapiens), Q9NUW8 | recombinant TDP1, AlphaScreen DNA substrate cleavage | Potency, µM (titrated, usually from 130 µM), for inactives: top-dose activity change, negative = inhibition, usual class: inhibitors | 350,000 compounds, 0.28% hits | AID 485290, 2010; further: potency means the concentration at half of the fitted maximal effect; nearly all actives have a fitted effect of over 40% in size
Target sequence (Q9NUW8 whole entry, looked up): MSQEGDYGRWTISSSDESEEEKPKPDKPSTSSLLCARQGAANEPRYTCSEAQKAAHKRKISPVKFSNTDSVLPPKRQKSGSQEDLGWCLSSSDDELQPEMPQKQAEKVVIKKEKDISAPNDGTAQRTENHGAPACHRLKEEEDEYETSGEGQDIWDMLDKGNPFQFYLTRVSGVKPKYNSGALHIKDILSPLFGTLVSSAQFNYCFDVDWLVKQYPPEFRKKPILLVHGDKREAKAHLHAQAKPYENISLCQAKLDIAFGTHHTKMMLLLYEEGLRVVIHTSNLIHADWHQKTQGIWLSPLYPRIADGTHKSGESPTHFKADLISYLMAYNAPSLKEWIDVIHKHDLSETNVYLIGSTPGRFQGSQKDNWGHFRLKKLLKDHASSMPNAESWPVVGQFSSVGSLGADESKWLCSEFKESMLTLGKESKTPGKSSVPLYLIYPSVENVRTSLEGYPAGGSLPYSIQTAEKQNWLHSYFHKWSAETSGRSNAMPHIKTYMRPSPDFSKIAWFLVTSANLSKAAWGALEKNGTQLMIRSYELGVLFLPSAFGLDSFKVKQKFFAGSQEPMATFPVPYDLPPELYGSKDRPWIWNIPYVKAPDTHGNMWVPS
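Recombinant E. coli-expressed Tdp1 (1 nM) preincubated with compound 15 min at RT, then 5'-biotin/3'-phosphotyrosine-FITC DNA substrate (15 nM) added for 5 min. AlphaScreen beads (10 ug/ml) added, 10 min RT; tyrosine-FITC cleavage read as signal loss.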
ELG1 DNA repair = qHTS screen for small molecules that inhibit ELG1-dependent DNA repair in human embryonic kidney (HEK293T) cells expressing luciferase-tagged ELG1 | HEK293T ELG1-luciferase reporter, luminescence, 16 h; DNA damage induced by 5-fluorouridine | Potency, µM (doses to about 46.1 µM), for the others: at the top dose activity change, negative = inhibition, usual class: inhibitors | 330,000 compounds, 2.3% hits; further: potency means the concentration at half of the fitted maximal effect; nearly all actives have a fitted effect of over 55% in size
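Overnight (16 hr) co-exposure of 2,000 cells/well to 5-fluorouridine and compound at 37 °C preceded detection. Luciferase was quantified via ONE-Glo luminescence; loss of signal denotes inhibition.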
TDP1 cell noCPT = qHTS for Inhibitors of human tyrosyl-DNA phosphodiesterase 1 (TDP1): qHTS in cells in absence of CPT; DT40 Tdp1-/- hTDP1 cells, no CPT, ATP luminescence, 48 h; Potency, µM (series often up to 46.2 µM), for inactives: at the top dose activity change, negative = growth inhibition, most hits filed as inhibitors; 420,000 compounds, 15% hits; AID 686978, 2013; further: potency means the concentration at half of the fitted maximal effect; nearly all actives have a fitted effect of over 55% in size
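A cellular qHTS used chicken DT40 cells lacking endogenous Tdp1 but carrying stably transfected human TDP1. Compounds were applied without camptothecin, and cell growth kinetics were judged by ATP-dependent luminescence after ≥48 hr.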
Giardia killer = Small Molecules that selectively kill Giardia lamblia: qHTS; Giardia lamblia trophozoite viability; activity change, % at 7.66 µM, hits read low; 340,000 compounds, 0.15% hits; AID 540267, 2011; in the data active means activity change below about -80%; inconclusive means between about -30% and that limit;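 further: parasites exposed to compound for two days anaerobically before the ATP read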
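Killing of trophozoites was scored by loss of ATP luminescence after a 48 hrs anaerobic exposure to compounds at 37 deg C, using 100 cells per well.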
IL-1B inflam inh = qHTS for Inhibitors of Inflammasome Signaling: IL-1-beta AlphaLISA Primary Screen. THP-1 LPS/ATP IL-1B secretion, AlphaLISA, 16 h; active compounds read low. AID 743279, 2014. activity change, % at 57.5 µM. 360,000 compounds, 4.7% hits; in the data active means activity change below about -50%; inconclusive means mostly about -30% to -49%
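Secreted IL-1B measured by AlphaLISA bead assay after 16 h compound exposure of THP-1 cells; compounds (final up to 57.5 uM) added 1 h before LPS (250 ng/mL) and ATP (1.25 mM) stimulation; lower signal means less secretion.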
DT40 TDP1 CPT = qHTS for Inhibitors of human tyrosyl-DNA phosphodiesterase 1 (TDP1): qHTS in cells in presence of CPT | chicken DT40 Tdp1-/-;hTDP1 cells + 20 nM CPT, ATP luminescence, 48 h | Potency, µM (series often up to 46.2 µM), for inactives: top-dose activity change, negative = growth inhibition, actives largely listed as inhibitors | 420,000 compounds, 12% hits; further: potency means the concentration at half of the fitted maximal effect; nearly all actives have a fitted effect of over 55% in size
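Cell growth measured by CellTiter-Glo luminescence after a minimum 48 h, 37 C compound exposure with 20 nM CPT in Tdp1-knockout DT40 cells stably expressing hTDP1, seeded 400/well; qHTS titration format.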
The depositor's hits bear a star; i = inactive; u = inconclusive; x = no result shown; [ ] = dose if it differs, or a comment. A selection: hits, their analogues and other compounds. The true share with any hit is near 19%. Unless noted, the call rests on the fitted dose curve; in most records, active means well fitted curve in the direction sought with a large enough effect; inconclusive means small, poorly fitted or top-dose-only effect, or another doubt; inactive means no such curve, though single readings can be large; an effect the other way counts as inactive or inconclusive. On the % scale 0 is the no-effect control and ±100 the full control effect.

SMILES	TDP1 inh	ELG1 DNA repair	TDP1 cell noCPT	Giardia killer	IL-1B inflam inh	DT40 TDP1 CPT
COc1ccccc1CNC1CCN(Cc2ccccc2)CC1	4%	-1%	u	24	u	u
COc1ccc(S(=O)(=O)N2CCCC(C(=O)N3CCCCCC3)C2)cc1 (stereo not drawn)	3%	-2%	18µM*	12	5	u
c1ccc(-c2ccccc2OCCCN2CCCCC2)cc1	3%	-28%	15µM*	-25	-15	16µM*
CCc1cccc(CC)c1NC1=NS(=O)(=O)c2ccccc21	-3%	x	0%	x	x	-2%
CCOC(CNCc1cc(C)c2[nH]c3ccccc3c2c1C)OCC	x	x	12µM*	-23	-96*	16µM*
O=C(NCc1ccccc1Cl)c1ccc(Cn2c(SCc3ccccc3)nc3cccnc32)cc1	1%	x	u	x	x	u
CCS(=O)(=O)N1CCC(NC(=O)C(Cc2ccc(OC)c(OC)c2)NC(C)=O)CC1 (stereo not drawn)	x	-14%	6%	-21	10	-1%
COC(=O)NC(NC(=S)Nc1ccc([N+](=O)[O-])cc1)C(Cl)(Cl)Cl (stereo not drawn)	10%	u	7.3µM*	2	-6	7.3µM*
COc1ccccc1N1C(N)=NC(N)=NC12CCCCC2	x	-8%	u	0	34	10%
O=C(c1cccc([N+](=O)[O-])c1)N1CCCC(C(=O)N2CCN(c3ccccc3)CC2)C1 (stereo not drawn)	4%	1%	-2%	9	-3	2%
O=C(NCCCCN1CCOCC1)c1cc2ccccc2o1	8%	x	x	x	x	x
O=C(Cc1cccs1)Nc1nc(-c2ccc(F)c(F)c2)cs1	2%	u	1.5µM*	-4	x	8.2µM*
COc1ccc(S(=O)(=O)Nc2ccc(S(=O)(=O)NCC3CCCO3)cc2)cc1 (stereo not drawn)	-12%	u	7%	3	-16	-10%
O=C1C=CC(n2cc(F)c(=O)[nH]c2=O)O1 (stereo not drawn)	x	x	u	x	u	18µM*
COc1ccc(-c2ccc(N)[n+](CCCC(=O)O)n2)cc1	-8%[56.1 µM]	x	22%	12	7	-11%
Cc1ccc(S(=O)(=O)N2CCC[C@H]2C(=O)OCc2nc3ccccc3s2)cc1	x	x	u	13	7	-2%
c1ccc(C2=Nc3ccccc3NC(c3ccccc3)C2)cc1 (stereo not drawn)	-6%	u	15µM*	-9	-16	u
CCc1ccc(OCC(=O)NNC(=O)C2CCC2)cc1	-6%[0.505 µM]	3%	-19%	-9	-3	-1%
O=C1NCCCc2c1oc1cc(Br)c(O)c(Br)c21	-5%	u	u	6	u	16µM*
O=C(CSc1nc(-c2cccs2)cc(C(F)(F)F)n1)NCCCn1ccnc1	8%	-12%	0%	17	21	-11%
Cc1cc(S(=O)(=O)Nc2ccc(C(=O)NCCCN3CCCC3=O)cc2)ccc1F	2%	10%	-2%	-5	10	4%
COCCNC(=S)N/N=C(\C)c1cc2ccccc2o1	5%	u	18µM*	-12	12	u
Clc1ccccc1-c1nn2c(-c3cc(-c4ccccc4)n[nH]3)nnc2s1	-1%	x	11µM*	3	x	13µM*
CCCN1C(=O)c2cc(C(=O)Nc3ccc(OC)cc3OC)ccc2C1Nc1ccc(OC)cc1OC (stereo not drawn)	5%	u	u	10	-13	23µM*
COc1ccccc1NC(=O)C1=C(C)Nc2c(C(=O)Nc3ccc(F)cc3)cnn2C1c1cccc([N+](=O)[O-])c1 (stereo not drawn)	2%	x	23µM*	x	x	u
SMILES	TDP1 inh	ELG1 DNA repair	TDP1 cell noCPT	Giardia killer	IL-1B inflam inh	DT40 TDP1 CPT
COC(=O)Cn1c(=NC(=O)c2cc(OC)cc(OC)c2)sc2cc(OC)ccc21	1%	u	u	1	18	u
CCCCC1C(C#N)=C(C)NC2=C1C(=O)CC(C)(C)C2 (stereo not drawn)	1%	-22%	u	-4	-10	-29%
C=C(C(=O)C(C)(C)O)C(O)c1ccc([N+](=O)[O-])cc1 (stereo not drawn)	12%	x	x	x	x	x
Cc1ccc2c(Sc3ccc(Cl)cc3)c(C(=O)N3CCCCC3)[nH]c2c1	11%	x	u	x	x	u
CC(C)(C)NC(=O)c1ccc(Sc2ccccc2)c([N+](=O)[O-])c1	5%	-8%	8.2µM*	1	5	u
Cc1cc(N=Cc2c(O)n(-c3ccc(C)c(C)c3)c(=O)c3ccccc23)no1	2%	u	x	x	x	x
COC(=O)N1c2ccccc2CCc2ccccc21	x	u	16µM*	-2	4	21µM*
Cc1ccccc1Cn1c(=O)n(CCCCC(=O)NCc2ccc3c(c2)OCO3)c(=O)c2ccccc21	5%	x	u	x	x	23µM*
CC(C)CC1C(=O)N(Cc2cn(Cc3ccco3)nn2)CCS(=O)(=O)N1Cc1ccc(-c2cccc(CO)c2)cc1 (stereo not drawn)	x	x	16µM*	x	-10	u
C[C@@]12CCC[C@H]1[C@@H]1CC[C@H]3C[C@@H](O)CC[C@]3(C)[C@H]1CC2	x	x	12%	x	x	-6%
COc1ccccc1Cc1nc2ccccc2n1S(=O)(=O)c1ccc(Cl)cc1	5%	8%	u	-15	28	-21%
CC(C)C(NC(=O)c1cccs1)C(=O)NC1CCCCC1 (stereo not drawn)	0%	-6%	6%	10	-15	-9%
CCOC(=O)c1[nH]c(C)c(C(=O)N2CCc3c([nH]c4ccccc34)C2c2ccccn2)c1C (stereo not drawn)	-2%	-7%	u	-16	-52*	16µM*
COc1ccc([N+](=O)[O-])cc1NC(=O)C(C)OC(=O)Cn1[nH]c(=O)c2ccccc2c1=O (stereo not drawn)	-5%[0.505 µM]	9%	-12%	-3	3	-2%
COc1ccccc1N1CCN(C(=O)C2CCN(S(=O)(=O)c3cccs3)CC2)CC1	0%	x	21µM*	x	x	16µM*
O=C(NNC(=O)c1ccc2ccccc2c1O)NC1CCCCC1	3%	11%	2%	19	-26	-16%
COCCNc1nnc(SCC(=O)Nc2sc3c(c2C(=O)c2ccccc2)CCCC3)s1	0%	u	u	1	u	21µM*
COc1cc(NC(=S)NCc2cccs2)cc(OC)c1	0%	0%	u	12	-9	u
